From ChEMBL document CHEMBL3433997, “St. Jude Leishmania screening dataset” (2016)

Tests used:
Type in all cases: functional
[1] = target: Solute carrier family 2, facilitated glucose transporter member 1 (Homo sapiens) (UniProt P11166); test: ST_JUDE_LEISH: Cytotoxicity at 2uM final concentration against transgenic Leishmania Mexicana promastigotes LmGLUT1 that are glucose transport deficient and complemented with the human glucose transporter GLUT1. Activity is measured by DNA content using SYBR green in vitro
Solute carrier family 2, facilitated glucose transporter member 1 (Homo sapiens), sequence (P11166 whole entry): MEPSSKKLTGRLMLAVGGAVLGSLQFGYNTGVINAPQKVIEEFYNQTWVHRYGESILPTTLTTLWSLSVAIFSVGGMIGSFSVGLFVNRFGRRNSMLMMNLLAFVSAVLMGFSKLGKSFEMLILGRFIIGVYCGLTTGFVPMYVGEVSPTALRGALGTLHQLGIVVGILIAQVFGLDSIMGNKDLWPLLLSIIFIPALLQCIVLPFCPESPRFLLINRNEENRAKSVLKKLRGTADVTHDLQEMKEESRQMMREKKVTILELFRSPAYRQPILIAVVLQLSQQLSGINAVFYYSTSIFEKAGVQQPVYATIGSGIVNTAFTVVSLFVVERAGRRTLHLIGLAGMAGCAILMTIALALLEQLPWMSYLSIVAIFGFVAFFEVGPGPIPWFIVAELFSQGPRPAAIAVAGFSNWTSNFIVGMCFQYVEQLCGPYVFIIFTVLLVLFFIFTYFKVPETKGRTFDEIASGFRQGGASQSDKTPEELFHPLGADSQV

[2] = target: Hexose transporter 1 (Plasmodium falciparum) (UniProt O97467); test: ST_JUDE_LEISH: Cytotoxicity at 2uM final concentration against transgenic Leishmania Mexicana promastigotes LmPfHT that are glucose transport deficient and complemented with the Plasmodium falciparum hexose transporter. Activity is measured by DNA content using SYBR green in vitro
[3] = target: Glucose transporter (Leishmania mexicana) (UniProt O61059); test: ST_JUDE_LEISH: Cytotoxicity at 2uM final concentration against transgenic Leishmania Mexicana promastigotes LmGT2 that are glucose transport deficient and complemented with the L. Mexicana glucose transporter 2. Activity is measured by DNA content using SYBR green in vitro

| Structure (SMILES) | inhibition [1] [%] | inhibition [2] [%] | inhibition [3] [%] |
| --- | --- | --- | --- |
| O=C(NCc1ccco1)c1ccc(S(=O)(=O)c2ccc(Cl)cc2)cc1 | 0.13 | 1.22 | 0.06 |
| O=C(NC1CCN(c2ccnc3ccccc23)C1)c1ccc(OC(F)(F)F)cc1 (stereo unspecified) | 1.75 | 1.97 | 2.7 |
| COC(=O)c1cccc(CNCc2cccc(-c3ccc(-c4nc5cc(C(F)(F)F)ccc5[nH]4)cc3)c2)c1 | 2.29 | 3.53 | 2.66 |
| O=C(Nc1cccc(-c2ccc(-c3nc4cc(C(F)(F)F)ccc4[nH]3)cc2)c1)c1c[nH]cn1 | 5.73 | 5.19 | 0.52 |
| CC(=O)Oc1c(Cl)c(C)nc(C)c1-c1ccc(Oc2ccc(OC(F)(F)F)cc2)cc1 | 3.62 | 3.09 | 2.42 |
| Cc1ccc(-c2nc3cc(NC(=O)c4ccc([N+](=O)[O-])o4)ccc3o2)cc1Cl | 77 | 85.3 | 68.1 |
| Cc1nc(C)n(CC(=O)Nc2cccc(-c3cccc(-c4nc5cc(C(F)(F)F)ccc5[nH]4)c3)c2)n1 | 10.2 | 9.76 | 7.09 |
| COc1ccc(-c2csc(C(=O)NC3CCC(N4CCC(c5ccccc5C)CC4)CC3)c2)cc1 (stereo unspecified) | 3.25 | 4.24 | 3.51 |
| COc1cc2c(c(Cl)c1OC)CCN(Cc1ccccc1)CC2c1ccc(C(N)=O)cc1 (stereo unspecified) | 2.24 | 1.77 | 1.62 |
| COc1ccc(CN2CCC(CNCc3cccc(-c4ccccc4)c3)CC2)cc1 | 3.34 | 0.46 | 3.8 |
| Clc1ccc2c(NCCc3ccccn3)ccnc2c1 | 6.58 | 6.15 | 6.87 |
| CCN(CCCN1CCCCC1)c1cc(C)nc(Nc2ccc(Cl)cc2C)n1 | 1.07 | 1.21 | 1.9 |
